PubChem BioAssay (NCATS)
“And” between values parts separate entries of the source, which are not always exact repeats. Identical values can stand only once. Results filed as inconclusive are left out. Entries that show only a call come without a potency. The source made the active and inactive calls.

biological target: Glucocorticoid receptor (Homo sapiens) (UniProt P04150); assay: qHTS assay for small molecule antagonists of glucocorticoid receptor signaling (AID 588533; active = well fitted inhibition curve with a large enough effect in the signal ratio, with a control signal flat, not every such curve was filed as active; the % refers to the signal ratio;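 note: cells stimulated with 2 nM dexamethasone as agonist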); conditions: HeLa MMTV-bla, GRE beta-lactamase ratio, antagonist mode, 18 h; series mostly up to 76.8 µM
Procedure, shortened: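 Antagonist-mode qHTS: compound titrations added to GRE-bla HeLa cells, then dexamethasone 2 nM final; 18 h, 37 C. CCF4 FRET fluorescence normalized to dexamethasone and DMSO; IC50 from Hill fit.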

Glucocorticoid receptor (Homo sapiens), sequence (P04150 whole entry, looked up): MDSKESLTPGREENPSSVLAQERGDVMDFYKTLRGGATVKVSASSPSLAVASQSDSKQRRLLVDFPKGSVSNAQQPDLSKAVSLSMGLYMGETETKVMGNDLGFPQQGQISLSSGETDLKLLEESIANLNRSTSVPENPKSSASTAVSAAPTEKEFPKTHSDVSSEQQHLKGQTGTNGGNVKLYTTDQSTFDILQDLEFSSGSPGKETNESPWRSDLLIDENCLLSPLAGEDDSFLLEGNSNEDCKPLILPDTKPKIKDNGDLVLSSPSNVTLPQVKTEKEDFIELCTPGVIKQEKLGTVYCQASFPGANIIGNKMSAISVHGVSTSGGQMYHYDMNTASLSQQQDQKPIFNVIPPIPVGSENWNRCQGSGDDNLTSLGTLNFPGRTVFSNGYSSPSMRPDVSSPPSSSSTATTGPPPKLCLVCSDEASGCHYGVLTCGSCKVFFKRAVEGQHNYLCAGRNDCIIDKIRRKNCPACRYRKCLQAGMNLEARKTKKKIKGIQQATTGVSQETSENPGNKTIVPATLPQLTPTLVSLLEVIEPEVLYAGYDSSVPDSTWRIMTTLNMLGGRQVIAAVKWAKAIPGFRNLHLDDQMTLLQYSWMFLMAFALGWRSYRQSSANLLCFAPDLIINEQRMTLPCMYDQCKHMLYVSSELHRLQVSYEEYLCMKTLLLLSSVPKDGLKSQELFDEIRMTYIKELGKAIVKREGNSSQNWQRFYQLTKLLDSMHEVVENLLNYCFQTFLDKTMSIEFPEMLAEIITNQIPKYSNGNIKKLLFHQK

Compound | Potency
O=C(O)c1cc[c]([Hg][Cl])cc1 | inactive
COC1=CC(=O)O[C@@H](/C=C/c2ccccc2)C1 | inactive
CCCSP(=O)(OCC)SCCC | inactive
CCOP(=O)(OCC)O/C(=C/Cl)c1ccc(Cl)cc1Cl | inactive
CCOC(=O)c1ccccc1C(=O)OCC | inactive
C[C@H]1CC[C@@H]2[C@@H](C)[C@H]3[C@H](C[C@H]4[C@@H]5CC=C6CC(O[C@@H]7O[C@H](CO)[C@H](O)[C@H](O[C@@H]8O[C@H](CO)[C@@H](O)[C@H](O)[C@H]8O)[C@H]7O[C@H]7O[C@@H](C)[C@H](O)[C@@H](O)[C@H]7O)CC[C@]6(C)[C@H]5CC[C@]34C)N2C1 (stereo partly specified) | inactive

tested on: not listed separately; assay: qHTS assay for small molecule antagonists of peroxisome proliferator-activated receptor delta signaling (AID 588535; active = well fitted inhibition curve with a large enough effect in the signal ratio, with a control signal flat, not every such curve was filed as active; the % refers to the signal ratio;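 for max response: cells co-treated with a PPAR-delta agonist as stimulator during compound exposure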); conditions: HEK293T PPARd-UAS-bla, beta-lactamase FRET ratio, 18 h; 460 nm channel
Procedure, shortened: (§1)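 Titrations were run on PPAR-delta-UAS-bla HEK293T cells in charcoal/dextran-stripped serum, incubated 18 h at 37 C. CCF4 fluorescence (460/530 nm) after 2 h RT; Hill equation yields IC50 and maximal response.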

Compound | max response
C=CCN=C=S | 17.5%
O=C1C2CC=CCC2C(=O)N1SC(Cl)(Cl)Cl (stereo unspecified) | 55.5%
CCOP(=O)(OCC)O/C(=C/Cl)c1ccc(Cl)cc1Cl | -26.4% and 25.5%
CCOC(=O)c1ccccc1C(=O)OCC | 24.2% and 33.2%

biological target: Peroxisome proliferator-activated receptor delta (Homo sapiens) (UniProt Q03181); assay: as above; conditions: HEK293T PPARd-UAS-bla, beta-lactamase FRET ratio, 18 h; series mostly up to 76.7 µM
Procedure, shortened: as §1

Peroxisome proliferator-activated receptor delta (Homo sapiens), sequence (Q03181 whole entry, looked up): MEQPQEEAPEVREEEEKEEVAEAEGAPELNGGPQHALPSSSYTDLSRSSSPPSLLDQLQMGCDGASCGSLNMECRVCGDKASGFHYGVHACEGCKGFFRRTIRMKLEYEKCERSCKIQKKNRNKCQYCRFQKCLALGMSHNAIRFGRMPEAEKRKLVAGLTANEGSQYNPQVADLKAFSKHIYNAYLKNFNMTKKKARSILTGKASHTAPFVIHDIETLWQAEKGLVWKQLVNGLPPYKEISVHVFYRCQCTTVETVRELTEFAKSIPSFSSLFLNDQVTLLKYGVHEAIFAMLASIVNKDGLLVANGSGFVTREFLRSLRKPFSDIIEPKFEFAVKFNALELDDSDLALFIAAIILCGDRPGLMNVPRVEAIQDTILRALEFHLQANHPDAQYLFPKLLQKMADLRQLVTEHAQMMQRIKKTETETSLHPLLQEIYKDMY

Compound | outcome
C=CCN=C=S | inactive
O=C1C2CC=CCC2C(=O)N1SC(Cl)(Cl)Cl (stereo unspecified) | inactive
CCOP(=O)(OCC)O/C(=C/Cl)c1ccc(Cl)cc1Cl | inactive
CCOC(=O)c1ccccc1C(=O)OCC | inactive

biological target: Peroxisome proliferator-activated receptor gamma (Homo sapiens) (UniProt P37231); assay: qHTS assay for small molecule agonists of peroxisome proliferator-activated receptor gamma signaling (AID 588536; active = well fitted curve in the direction sought with a large enough effect in the signal ratio, with a control signal flat, not every such curve was filed as active; the % refers to the signal ratio); conditions: HEK293 PPARg-UAS-bla, beta-lactamase ratio, 16 h, percent of rosiglitazone response, DMSO as zero; series mostly up to 76.7 µM
Procedure, shortened: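 Beta-lactamase reporter read-out: CCF4 fluorescence (ex 405, em 460/530 nm) after 2 h at RT. HEK293 GeneBLAzer cells were treated for 16 h at 37 C. Hill fits gave EC50 and efficacy versus 2 uM rosiglitazone (100%) and DMSO (0%).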

Peroxisome proliferator-activated receptor gamma (Homo sapiens), sequence (P37231 whole entry, looked up): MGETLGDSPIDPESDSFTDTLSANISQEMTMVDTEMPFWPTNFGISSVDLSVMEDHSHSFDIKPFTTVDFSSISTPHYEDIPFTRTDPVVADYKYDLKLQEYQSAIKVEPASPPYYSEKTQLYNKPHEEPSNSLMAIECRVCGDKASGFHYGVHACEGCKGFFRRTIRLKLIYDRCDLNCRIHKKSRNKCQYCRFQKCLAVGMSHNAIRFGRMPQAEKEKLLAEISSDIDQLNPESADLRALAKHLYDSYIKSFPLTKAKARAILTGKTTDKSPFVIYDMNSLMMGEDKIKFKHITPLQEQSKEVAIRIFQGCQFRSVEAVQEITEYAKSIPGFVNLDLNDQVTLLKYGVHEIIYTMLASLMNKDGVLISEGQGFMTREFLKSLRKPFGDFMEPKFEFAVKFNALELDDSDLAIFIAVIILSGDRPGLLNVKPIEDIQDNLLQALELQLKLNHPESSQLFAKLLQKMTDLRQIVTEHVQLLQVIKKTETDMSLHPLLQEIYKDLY

Compound | outcome
COc1ccc2c(c1OC)C(=O)OC2C1c2cc3c(cc2CCN1C)OCO3 (stereo unspecified) | inactive
C=CCN=C=S | inactive
COC1=CC(=O)O[C@@H](/C=C/c2ccccc2)C1 | inactive
Oc1cc(Cl)c(Cl)cc1Cl | inactive
CCCSP(=O)(OCC)SCCC | inactive
O=C1C2CC=CCC2C(=O)N1SC(Cl)(Cl)Cl (stereo unspecified) | inactive
O=C1C[C@@H]2OCC=C3CN4CC[C@]56c7ccccc7N1[C@H]5[C@H]2[C@H]3C[C@H]46 | inactive
O=[N+]([O-])c1ccc(F)c([N+](=O)[O-])c1 | inactive
CCOC(=O)c1ccccc1C(=O)OCC | inactive

biological target: Peroxisome proliferator-activated receptor gamma (Homo sapiens) (UniProt P37231); assay: qHTS assay for small molecule antagonists of peroxisome proliferator-activated receptor gamma signaling (AID 588537; active = well fitted inhibition curve with a large enough effect in the signal ratio, with a control signal flat, not every such curve was filed as active; the % refers to the signal ratio;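 note: reporter cells co-stimulated with 50 nM rosiglitazone agonist during compound treatment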); conditions: HEK293 PPARg-UAS-bla, beta-lactamase ratio, antagonist mode; series mostly up to 76.8 µM
Procedure, shortened: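 Antagonist-mode β-lactamase reporter screen run as a titration series. HEK293 PPARγ-UAS-bla cells are stimulated with rosiglitazone (50 nM final) for 16 h, then CCF4 is read at 460/530 nm. Data are scaled between DMSO and rosiglitazone and fitted to the Hill equation.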

Compound | Potency
COc1ccc2c(c1OC)C(=O)OC2C1c2cc3c(cc2CCN1C)OCO3 (stereo unspecified) | inactive
O=C(O)c1cc[c]([Hg][Cl])cc1 | inactive
COC1=CC(=O)O[C@@H](/C=C/c2ccccc2)C1 | inactive
Oc1cc(Cl)c(Cl)cc1Cl | inactive
CCCSP(=O)(OCC)SCCC | inactive
O=C1C[C@@H]2OCC=C3CN4CC[C@]56c7ccccc7N1[C@H]5[C@H]2[C@H]3C[C@H]46 | inactive
CCOC(=O)c1ccccc1C(=O)OCC | inactive
C[C@H]1CC[C@@H]2[C@@H](C)[C@H]3[C@H](C[C@H]4[C@@H]5CC=C6CC(O[C@@H]7O[C@H](CO)[C@H](O)[C@H](O[C@@H]8O[C@H](CO)[C@@H](O)[C@H](O)[C@H]8O)[C@H]7O[C@H]7O[C@@H](C)[C@H](O)[C@@H](O)[C@H]7O)CC[C@]6(C)[C@H]5CC[C@]34C)N2C1 (stereo partly specified) | inactive
